Targets with a hit are over-represented here; the source holds about 8,800 in all. About 0.5% of all pairs of compound and target were hits.
Each target was assayed with CC1=C(C=C(C=C1)NC(=O)C2=CC(=CC=C2)N(C)C)NC(=O)C3=CC=C(C=C3)O (assay: log2 fold change, soluble protein after heating vs DMSO (PISA); higher = thermal stabilisation; K562 lysate, 10 uM; active = over 0.2 and 3.5 SD of the protein, either way, in both replicates (recomputed)).
Outline: (§1)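 The values are log-two fold changes in thermal stability compared with solvent controls and come from duplicates. They were obtained by TMTpro 16plex LC-MS/MS, with channel sums equalised, on the supernatant after 21,000xg for 90 min. That supernatant came from crude K562 extract at 1 mg/mL protein treated with 10 μM compound for 30 min, heated for 3 min across 48°C-58°C, pooled and brought to 0.5% NP-40 at 4°C.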
Sequence of UniProt P45985 (P45985 whole entry, looked up): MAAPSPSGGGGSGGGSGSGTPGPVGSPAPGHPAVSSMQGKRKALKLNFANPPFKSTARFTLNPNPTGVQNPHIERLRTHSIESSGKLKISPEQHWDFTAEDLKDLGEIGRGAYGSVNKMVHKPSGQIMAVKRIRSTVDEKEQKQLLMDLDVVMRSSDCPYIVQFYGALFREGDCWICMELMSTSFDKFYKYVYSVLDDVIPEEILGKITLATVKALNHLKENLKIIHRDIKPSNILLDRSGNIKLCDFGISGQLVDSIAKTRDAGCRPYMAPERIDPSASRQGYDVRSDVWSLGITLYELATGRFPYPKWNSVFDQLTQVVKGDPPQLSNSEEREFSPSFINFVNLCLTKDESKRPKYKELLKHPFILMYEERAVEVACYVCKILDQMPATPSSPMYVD
Sequence of UniProt Q96T76 (Q96T76 whole entry, looked up): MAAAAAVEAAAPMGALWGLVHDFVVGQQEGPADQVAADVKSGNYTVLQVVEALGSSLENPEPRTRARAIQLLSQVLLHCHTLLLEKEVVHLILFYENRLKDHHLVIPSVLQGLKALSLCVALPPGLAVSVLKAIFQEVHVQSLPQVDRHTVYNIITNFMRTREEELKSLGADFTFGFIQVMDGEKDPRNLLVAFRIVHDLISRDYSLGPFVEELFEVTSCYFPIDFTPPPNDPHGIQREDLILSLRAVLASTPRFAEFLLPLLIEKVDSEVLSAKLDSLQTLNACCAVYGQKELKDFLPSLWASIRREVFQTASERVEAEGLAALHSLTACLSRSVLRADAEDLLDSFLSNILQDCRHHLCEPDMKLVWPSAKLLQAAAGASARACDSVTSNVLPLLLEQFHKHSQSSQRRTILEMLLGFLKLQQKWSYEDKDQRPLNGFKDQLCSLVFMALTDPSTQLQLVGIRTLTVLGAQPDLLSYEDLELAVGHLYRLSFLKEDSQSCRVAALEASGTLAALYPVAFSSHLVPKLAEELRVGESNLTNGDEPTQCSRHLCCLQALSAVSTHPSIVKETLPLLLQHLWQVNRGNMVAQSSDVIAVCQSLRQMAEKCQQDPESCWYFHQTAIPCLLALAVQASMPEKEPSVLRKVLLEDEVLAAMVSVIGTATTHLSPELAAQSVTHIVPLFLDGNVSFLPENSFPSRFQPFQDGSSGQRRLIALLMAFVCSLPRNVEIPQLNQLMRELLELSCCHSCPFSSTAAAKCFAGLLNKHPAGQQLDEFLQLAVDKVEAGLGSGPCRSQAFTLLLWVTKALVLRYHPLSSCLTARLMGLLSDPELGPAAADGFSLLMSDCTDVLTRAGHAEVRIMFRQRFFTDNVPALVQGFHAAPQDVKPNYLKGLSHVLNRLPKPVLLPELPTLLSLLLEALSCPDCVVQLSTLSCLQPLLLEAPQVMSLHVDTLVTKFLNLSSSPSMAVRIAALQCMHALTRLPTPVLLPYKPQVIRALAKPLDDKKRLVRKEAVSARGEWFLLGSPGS
Sequence of UniProt Q9NX58 (Q9NX58 whole entry, looked up): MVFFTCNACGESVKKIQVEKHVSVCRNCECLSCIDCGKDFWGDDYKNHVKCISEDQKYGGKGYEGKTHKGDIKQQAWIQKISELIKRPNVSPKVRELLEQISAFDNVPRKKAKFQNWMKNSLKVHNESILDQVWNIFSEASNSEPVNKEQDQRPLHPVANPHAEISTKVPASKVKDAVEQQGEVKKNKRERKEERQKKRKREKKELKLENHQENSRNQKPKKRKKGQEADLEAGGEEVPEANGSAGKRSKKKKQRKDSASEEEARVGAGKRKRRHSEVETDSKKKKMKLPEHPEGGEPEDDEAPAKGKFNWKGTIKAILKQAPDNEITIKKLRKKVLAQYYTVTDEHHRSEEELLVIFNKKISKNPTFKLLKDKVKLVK
Sequence of UniProt Q9UFC0 (Q9UFC0 whole entry, looked up): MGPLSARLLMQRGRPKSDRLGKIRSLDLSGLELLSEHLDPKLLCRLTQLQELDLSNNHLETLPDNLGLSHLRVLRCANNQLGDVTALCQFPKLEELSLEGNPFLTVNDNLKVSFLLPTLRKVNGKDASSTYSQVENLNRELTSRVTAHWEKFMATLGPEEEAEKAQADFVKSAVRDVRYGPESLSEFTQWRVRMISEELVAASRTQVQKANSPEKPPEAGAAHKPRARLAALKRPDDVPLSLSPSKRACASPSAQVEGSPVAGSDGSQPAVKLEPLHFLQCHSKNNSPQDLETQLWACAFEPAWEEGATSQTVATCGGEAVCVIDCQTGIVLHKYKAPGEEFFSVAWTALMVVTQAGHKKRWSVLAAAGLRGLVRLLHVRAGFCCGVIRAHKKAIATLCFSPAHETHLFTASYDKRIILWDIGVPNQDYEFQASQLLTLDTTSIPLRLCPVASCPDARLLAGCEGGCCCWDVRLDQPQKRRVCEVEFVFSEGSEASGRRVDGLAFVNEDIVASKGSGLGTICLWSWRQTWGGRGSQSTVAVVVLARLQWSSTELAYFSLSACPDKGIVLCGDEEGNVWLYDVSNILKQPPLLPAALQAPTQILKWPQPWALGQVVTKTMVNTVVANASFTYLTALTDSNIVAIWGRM
Sequence of UniProt Q9NSK0 (Q9NSK0 whole entry, looked up): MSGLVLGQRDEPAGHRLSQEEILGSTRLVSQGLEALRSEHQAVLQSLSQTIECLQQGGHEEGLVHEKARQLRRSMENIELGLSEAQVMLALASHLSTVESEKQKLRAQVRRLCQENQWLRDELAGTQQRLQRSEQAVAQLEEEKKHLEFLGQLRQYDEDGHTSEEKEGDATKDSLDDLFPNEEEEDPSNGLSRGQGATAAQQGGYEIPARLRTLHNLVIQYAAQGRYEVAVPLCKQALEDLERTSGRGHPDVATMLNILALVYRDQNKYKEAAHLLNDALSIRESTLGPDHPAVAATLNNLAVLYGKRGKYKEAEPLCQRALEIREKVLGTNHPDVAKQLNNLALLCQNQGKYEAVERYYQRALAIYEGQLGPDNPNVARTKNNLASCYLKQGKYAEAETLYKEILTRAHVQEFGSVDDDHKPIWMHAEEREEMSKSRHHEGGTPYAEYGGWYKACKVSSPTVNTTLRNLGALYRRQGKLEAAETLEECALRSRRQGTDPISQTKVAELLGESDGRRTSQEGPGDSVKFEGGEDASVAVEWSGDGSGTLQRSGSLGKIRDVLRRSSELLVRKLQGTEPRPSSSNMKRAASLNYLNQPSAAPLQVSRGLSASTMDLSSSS
Sequence of UniProt Q9BTE3 (Q9BTE3 whole entry, looked up): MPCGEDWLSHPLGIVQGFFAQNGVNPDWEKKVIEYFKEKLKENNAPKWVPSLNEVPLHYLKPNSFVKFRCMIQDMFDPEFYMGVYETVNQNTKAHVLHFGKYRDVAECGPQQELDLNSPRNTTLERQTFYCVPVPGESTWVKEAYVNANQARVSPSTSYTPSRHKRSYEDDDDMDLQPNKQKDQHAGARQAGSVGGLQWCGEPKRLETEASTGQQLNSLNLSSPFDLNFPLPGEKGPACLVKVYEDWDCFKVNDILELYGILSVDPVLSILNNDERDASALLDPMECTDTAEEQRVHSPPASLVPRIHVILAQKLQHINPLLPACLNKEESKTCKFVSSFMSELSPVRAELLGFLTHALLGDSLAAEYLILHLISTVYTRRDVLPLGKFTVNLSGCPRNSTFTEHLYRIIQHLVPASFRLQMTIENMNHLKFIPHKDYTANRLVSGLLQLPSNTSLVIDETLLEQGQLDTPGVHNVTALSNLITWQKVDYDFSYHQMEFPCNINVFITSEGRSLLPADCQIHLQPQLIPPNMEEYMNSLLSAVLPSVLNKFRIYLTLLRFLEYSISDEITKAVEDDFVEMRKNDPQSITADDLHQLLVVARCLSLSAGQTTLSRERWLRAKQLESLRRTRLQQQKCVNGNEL
Sequence of UniProt Q9BTT4 (Q9BTT4 whole entry, looked up): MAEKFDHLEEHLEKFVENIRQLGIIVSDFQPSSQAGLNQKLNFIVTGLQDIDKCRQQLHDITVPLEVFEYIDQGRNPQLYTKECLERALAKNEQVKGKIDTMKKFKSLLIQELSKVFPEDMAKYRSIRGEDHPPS
Sequence of UniProt Q16644 (Q16644 whole entry, looked up): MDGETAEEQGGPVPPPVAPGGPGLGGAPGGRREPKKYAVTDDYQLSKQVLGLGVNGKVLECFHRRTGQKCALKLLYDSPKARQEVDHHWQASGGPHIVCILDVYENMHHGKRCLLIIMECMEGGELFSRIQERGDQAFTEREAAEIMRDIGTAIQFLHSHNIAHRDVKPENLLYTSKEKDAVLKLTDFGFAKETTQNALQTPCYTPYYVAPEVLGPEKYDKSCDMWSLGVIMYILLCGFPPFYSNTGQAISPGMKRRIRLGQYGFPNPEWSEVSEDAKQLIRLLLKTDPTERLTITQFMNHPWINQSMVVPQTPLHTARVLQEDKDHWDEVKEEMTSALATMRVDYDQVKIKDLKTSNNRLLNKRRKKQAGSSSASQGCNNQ
Sequence of UniProt P45984 (P45984 whole entry, looked up): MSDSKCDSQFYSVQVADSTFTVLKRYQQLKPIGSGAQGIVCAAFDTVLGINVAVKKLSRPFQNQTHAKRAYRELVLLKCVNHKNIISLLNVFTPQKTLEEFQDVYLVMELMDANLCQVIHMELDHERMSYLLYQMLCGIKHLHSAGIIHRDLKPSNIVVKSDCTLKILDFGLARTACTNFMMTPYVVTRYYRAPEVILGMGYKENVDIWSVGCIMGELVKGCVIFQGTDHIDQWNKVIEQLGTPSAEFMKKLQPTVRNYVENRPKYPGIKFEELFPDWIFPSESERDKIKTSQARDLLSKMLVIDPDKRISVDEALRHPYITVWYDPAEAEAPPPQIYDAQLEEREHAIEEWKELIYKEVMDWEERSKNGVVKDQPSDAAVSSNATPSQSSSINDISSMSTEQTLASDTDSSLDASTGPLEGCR
Sequence of UniProt P10620 (P10620 whole entry, looked up): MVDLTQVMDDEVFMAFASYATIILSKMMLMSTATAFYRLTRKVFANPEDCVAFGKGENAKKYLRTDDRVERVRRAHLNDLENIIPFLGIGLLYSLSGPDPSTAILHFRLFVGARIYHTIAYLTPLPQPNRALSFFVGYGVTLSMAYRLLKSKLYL
In the case of MAP1S (UniProt Q66K74), the log2 fold change is reported as 0.025 (inactive). With MON2 isoform 5 (UniProt Q7Z3U7) the log2 fold change was 0.025 (inactive). In the case of LRPPRC (UniProt P42704), the log2 fold change is reported as 0.052 (inactive). With LBR (UniProt Q14739) the log2 fold change was -0.026 (inactive). With MAPK14 (UniProt Q16539) the log2 fold change was 0.455 (inactive). In the case of MLST8 (UniProt Q9BVC4), the log2 fold change is reported as 0.044 (inactive). In the case of MMS19 isoform 8 (UniProt Q96T76), the log2 fold change is reported as 0.055 (inactive). In the case of KNL1 (UniProt Q8NG31), the log2 fold change is reported as 0.004 (inactive). For KLC1 isoform 6 (UniProt Q07866), the log2 fold change was -0.002 (inactive). In the case of MICU1 isoform 3 (UniProt Q9BPX6), the log2 fold change is reported as 0.038 (inactive). With MOCS1 isoform 8 (UniProt Q9NZB8) the log2 fold change was -0.026 (inactive). In the case of KLHL36 (UniProt Q8N4N3), the log2 fold change is reported as -0.098 (inactive). MAP2K4 isoform 2 (UniProt P45985) was tested, and the log2 fold change was 0.033 (inactive). In the case of MED17 (UniProt Q9NVC6), the log2 fold change is reported as 0.021 (inactive). For MAP2K5 (UniProt Q13163), the log2 fold change was 0.052 (inactive). LRWD1 (UniProt Q9UFC0) was tested, and the log2 fold change was 0.032 (inactive). With MCMBP (UniProt Q9BTE3) the log2 fold change was 0.011 (inactive). For MRPL15 (UniProt Q9P015), the log2 fold change was 0.009 (inactive). In the case of MAST4 (UniProt O15021), the log2 fold change is reported as -0.023 (inactive). MBLAC2 (UniProt Q68D91) was tested, and the log2 fold change was -0.044 (inactive). With KNSTRN (UniProt Q9Y448) the log2 fold change was 0 (inactive). With MAP4K4 isoform 3 (UniProt O95819) the log2 fold change was 0.062 (inactive). MACROD1 (UniProt Q9BQ69) was tested, and the log2 fold change was 0.064 (inactive). With MAPK9 (UniProt P45984) the log2 fold change was -0.029 (inactive). LRRC40 (UniProt Q9H9A6) was tested, and the log2 fold change was 0.01 (inactive). MRPL10 isoform 2 (UniProt Q7Z7H8) was tested, and the log2 fold change was 0.053 (inactive). In the case of MICB, A0A140T979, the log2 fold change is reported as 0.004 (inactive). In the case of LIG3 (UniProt P49916), the log2 fold change is reported as 0.028 (inactive). In the case of MAPKAPK3 (UniProt Q16644), the log2 fold change is reported as 0.029 (inactive). With KIF2C (UniProt Q99661) the log2 fold change was 0.039 (inactive). In the case of LRCH3 (UniProt Q96II8), the log2 fold change is reported as 0.07 (inactive). LYAR (UniProt Q9NX58) was tested, and the log2 fold change was 0.015 (inactive). MGST1 (UniProt P10620) was tested, and the log2 fold change was 0.014 (inactive). In the case of KLC4 isoform 3 (UniProt Q9NSK0), the log2 fold change is reported as -0.001 (inactive). For MAPKAPK5 (UniProt Q8IW41), the log2 fold change was 0.048 (inactive). MED10 (UniProt Q9BTT4) was tested, and the log2 fold change was 0.074 (inactive). LPIN1 isoform 7 (UniProt Q14693) was tested, and the log2 fold change was 0.007 (inactive). With KIF21A isoform 5 (UniProt Q7Z4S6) the log2 fold change was 0.014 (inactive). MAP2K1 (UniProt Q02750) was tested, and the log2 fold change was -0.012 (inactive).

Each target was assayed with CC1=CC=C(C=C1)SC2=C3C=C(SC3=CN=C2)C(=O)N in the same assay as above.
Outline: as §1
MAP1S (UniProt Q66K74) was tested, and the log2 fold change was 0.006 (inactive). MON2 isoform 5 (UniProt Q7Z3U7) was tested, and the log2 fold change was 0 (inactive). In the case of LRPPRC (UniProt P42704), the log2 fold change is reported as 0.016 (inactive). For LBR (UniProt Q14739), the log2 fold change was -0.036 (inactive). In the case of MAPK14 (UniProt Q16539), the log2 fold change is reported as -0.007 (inactive). With MLST8 (UniProt Q9BVC4) the log2 fold change was 0.023 (inactive). With MMS19 isoform 8 (UniProt Q96T76) the log2 fold change was 0.004 (inactive). For KNL1 (UniProt Q8NG31), the log2 fold change was 0.012 (inactive). In the case of KLC1 isoform 6 (UniProt Q07866), the log2 fold change is reported as -0.017 (inactive). With MICU1 isoform 3 (UniProt Q9BPX6) the log2 fold change was 0.019 (inactive). For MOCS1 isoform 8 (UniProt Q9NZB8), the log2 fold change was -0.002 (inactive). In the case of KLHL36 (UniProt Q8N4N3), the log2 fold change is reported as -0.003 (inactive). MAP2K4 isoform 2 (UniProt P45985) was tested, and the log2 fold change was -0.045 (inactive). In the case of MED17 (UniProt Q9NVC6), the log2 fold change is reported as 0.001 (inactive). In the case of MAP2K5 (UniProt Q13163), the log2 fold change is reported as -0.211 (inactive). In the case of LRWD1 (UniProt Q9UFC0), the log2 fold change is reported as 0.04 (inactive). MCMBP (UniProt Q9BTE3) was tested, and the log2 fold change was 0.014 (inactive). In the case of MRPL15 (UniProt Q9P015), the log2 fold change is reported as -0.023 (inactive). In the case of MAST4 (UniProt O15021), the log2 fold change is reported as 0.049 (inactive). In the case of MBLAC2 (UniProt Q68D91), the log2 fold change is reported as -0.019 (inactive). For KNSTRN (UniProt Q9Y448), the log2 fold change was 0.002 (inactive). With MAP4K4 isoform 3 (UniProt O95819) the log2 fold change was -0.056 (inactive). In the case of MACROD1 (UniProt Q9BQ69), the log2 fold change is reported as 0.065 (inactive). In the case of MAPK9 (UniProt P45984), the log2 fold change is reported as -0.015 (inactive). With LRRC40 (UniProt Q9H9A6) the log2 fold change was -0.007 (inactive). MRPL10 isoform 2 (UniProt Q7Z7H8) was tested, and the log2 fold change was 0.042 (inactive). For MICB, A0A140T979, the log2 fold change was -0.068 (inactive). For LIG3 (UniProt P49916), the log2 fold change was 0.015 (inactive). With MAPKAPK3 (UniProt Q16644) the log2 fold change was 0.033 (inactive). For KIF2C (UniProt Q99661), the log2 fold change was 0.016 (inactive). With LRCH3 (UniProt Q96II8) the log2 fold change was 0.034 (inactive). With LYAR (UniProt Q9NX58) the log2 fold change was 0.038 (inactive). In the case of MGST1 (UniProt P10620), the log2 fold change is reported as 0.05 (inactive). In the case of KLC4 isoform 3 (UniProt Q9NSK0), the log2 fold change is reported as 0.003 (inactive). In the case of MAPKAPK5 (UniProt Q8IW41), the log2 fold change is reported as -0.066 (inactive). MED10 (UniProt Q9BTT4) was tested, and the log2 fold change was 0.074 (inactive). In the case of LPIN1 isoform 7 (UniProt Q14693), the log2 fold change is reported as -0.009 (inactive). For KIF21A isoform 5 (UniProt Q7Z4S6), the log2 fold change was 0.024 (inactive). For MAP2K1 (UniProt Q02750), the log2 fold change was -0.004 (inactive).

Source: the supplement of paper PMC10849652
